PubChem BioAssay (NCATS)
Inconclusive results are not listed. Values without a mark were called inactive. Calls come from the whole dose curve; as a rule, active = well fitted cell-killing curve with a large enough effect; inconclusive = small, poorly fitted or top-dose-only effect, or effect the other way; inactive = flat fitted curve, though single readings scatter.

Tested on: PA-1
Assay: Primary qHTS to identify gynecologic anti-cancer compounds using libraries of approved drugs and bioactive compounds (AID 1345084); note: nearly all actives have a fitted effect of over 55% in size
Settings: Gynecologic cancer cell panel viability, ATPlite luminescence, 48 h; series mostly up to 57.5 µM; activity change, negative = cytotoxicity: at the top concentration
Method in brief: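 Measured: luminescence after ATPlite addition (15 min, RT). Exposure: 48 h, 37 C, 5% CO2.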
% is set by controls: 0 for no effect and ±100 for the full control effect.

Going from `Cc1ccccc1N1CCN(S(=O)(=O)C[C@]23CC[C@H](C[C@@H]2NC(=O)[C@@H](N)CCS(C)(=O)=O)C3(C)C)CC1` to `Nc1ncnc2c1c(COc1cccc(Cl)c1)nn2C1CCOCC1`, the “activity change, negative = cytotoxicity” value falls from 10.8% to -13.8%.

First: O=C(OCc1ccccc1O[C@@H]1O[C@H](CO)[C@@H](O)[C@H](O)[C@H]1O)C1(O)C=CCCC1O (stereo partly specified)
Second: O=C(O)Cc1cn([C@@H]2OC[C@@H](O[C@@H]3O[C@H](CO)[C@@H](O)[C@H](O)[C@H]3O)[C@H](O)[C@H]2O[C@@H]2O[C@H](CO)[C@@H](O)[C@H](O)[C@H]2O)c2ccccc12
The “activity change, negative = cytotoxicity” value of the first is lower: 0.221% [at 25.3 µM] for the first, 3.66% [at 25.3 µM] for the second.

First: C=C1C(=O)O[C@@H]2/C=C(\C)CC/C=C(\C(=O)O[C@@H]3O[C@H](CO)[C@@H](O)[C@H](O)[C@H]3O)CC[C@@H]12
Second: CC1(C)C(=O)N2c3ccccc3C(O)(CC(C(=O)O)n3cnc4ccccc4c3=O)C2N1O (stereo unspecified)
The “activity change, negative = cytotoxicity” value of the first is lower: -28.9% [at 25.3 µM] for the first, 5.53% [at 25.3 µM] for the second.

First: C/C(=C/CO)CC[C@H]1[C@]2(C)C[C@H](O)CC(C)(C)[C@H]2CC[C@]1(C)O
Second: CC12CC34CC(O)C5C(CO)(CO)CC(=O)CC5(C)C3CC1C2C4 (stereo unspecified)
The “activity change, negative = cytotoxicity” value of the first is lower: 2.96% [at 38.5 µM] for the first, 4.81% [at 38.5 µM] for the second.

Going from `C[C@@H]1C[C@@H](O)[C@@]23CO[C@]2(CO)CCC[C@@H]3[C@@]12C[C@@H](c1ccoc1)OC2=O` to `CC(CC12CCCN1C(=O)C1CCCN1C2=O)OC(N)=O` (stereo unspecified), the “activity change, negative = cytotoxicity” value rises from 0.61% [at 38.5 µM] to 22.8% [at 38.5 µM].

With `COc1cc2c(c(OC)c1O)C(c1ccc(O)cc1)C1C(=O)OC3C(COC(=O)C1=C2)OC(CO)(OC1OC(COC(=O)/C=C/c2ccc(OC4OC(C)C(O)C(O)C4O)cc2)C(O)C(O)C1O)C3O` (stereo unspecified) the activity change, negative = cytotoxicity was -0.775% [at 11.6 µM].
